Assay in all cases: log2 fold change, soluble protein after heating vs DMSO (PISA); higher = thermal stabilisation; K562 cells, 10 uM, 30 min; active = over 0.2 and 3.5 SD of the protein, either way, in both replicates (recomputed)
Compound in one test: CCCCN(Cc1ccc(C(=O)NO)cc1)C(=O)Nc1ccccc1 [Nexturastat A]
A digest of the protocol:
(§1)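 K562 cells at 2×10^6 cells/mL were treated for 30 min with 10 μM compound, and aliquots were heated for 3 min over 48°C-58°C before pooling. Extraction used PBS with 0.5% NP-40 at 4°C, and soluble protein was the supernatant after 21,000xg for 90 min, measured by TMTpro 16plex LC-MS/MS with channel sums equalised. Thermal stability values, relative to control samples and from duplicates, are log2 fold changes.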

Compound in a further test: CCN(CC)Cc1ccc2cc(COC(=O)Nc3ccc(C(=O)NO)cc3)ccc2c1 [givinostat]
Put shortly:
as §1

Compound in test [1]: CC1=NC(=CC=C1)C2=C(N=C(N2)C(C)(C)C)C3=CC4=NC=CN=C4C=C3
Put shortly:
as §1

Compound in the next test: CCCS(=O)(=O)Nc1ccc(F)c(C(=O)c2c[nH]c3ncc(-c4ccc(Cl)cc4)cc23)c1F [vemurafenib]
A digest of the protocol:
as §1

Compound in test [2]: CCCc1cc(C)[nH]c(=O)c1CNC(=O)c1cc(-c2ccnc(N3CCN(C)CC3)c2)cc2c1cnn2C(C)C
Put shortly:
as §1

Compound in a further test: CCN(CCCOc1ccc2c(Nc3cc(CC(=O)Nc4cccc(F)c4)[nH]n3)ncnc2c1)CCOP(=O)(O)O [barasertib]
A digest of the protocol: as §1

Compound in test [3]: CC1=CC=C(C=C1)SC2=C3C=C(SC3=CN=C2)C(=O)N
A digest of the protocol: as §1

Compound in test [4]: CCCS(=O)(=O)Nc1ccc(F)c(C(=O)c2c[nH]c3ncc(Cl)cc23)c1F
Put shortly:
as §1

Compound in test [5]: CC1=C(C=C(C=C1)NC(=O)C2=CC(=CC=C2)C(C)(C)C#N)NC3=CC4=C(C=C3)N=CN(C4=O)C
Put shortly: as §1

Compound in test [6]: CC1=C(C=C(C=C1)NC(=O)C2=CC(=CC=C2)N(C)C)NC(=O)C3=CC=C(C=C3)O
Put shortly: as §1

Of roughly 7,900 targets only a part is listed; those with a hit were picked by preference. About 0.6% of all pairs of compound and target were hits. Unmarked numbers belong to inactive results.

Sequence of UniProt Q9P2D6 (Q9P2D6 whole entry, looked up): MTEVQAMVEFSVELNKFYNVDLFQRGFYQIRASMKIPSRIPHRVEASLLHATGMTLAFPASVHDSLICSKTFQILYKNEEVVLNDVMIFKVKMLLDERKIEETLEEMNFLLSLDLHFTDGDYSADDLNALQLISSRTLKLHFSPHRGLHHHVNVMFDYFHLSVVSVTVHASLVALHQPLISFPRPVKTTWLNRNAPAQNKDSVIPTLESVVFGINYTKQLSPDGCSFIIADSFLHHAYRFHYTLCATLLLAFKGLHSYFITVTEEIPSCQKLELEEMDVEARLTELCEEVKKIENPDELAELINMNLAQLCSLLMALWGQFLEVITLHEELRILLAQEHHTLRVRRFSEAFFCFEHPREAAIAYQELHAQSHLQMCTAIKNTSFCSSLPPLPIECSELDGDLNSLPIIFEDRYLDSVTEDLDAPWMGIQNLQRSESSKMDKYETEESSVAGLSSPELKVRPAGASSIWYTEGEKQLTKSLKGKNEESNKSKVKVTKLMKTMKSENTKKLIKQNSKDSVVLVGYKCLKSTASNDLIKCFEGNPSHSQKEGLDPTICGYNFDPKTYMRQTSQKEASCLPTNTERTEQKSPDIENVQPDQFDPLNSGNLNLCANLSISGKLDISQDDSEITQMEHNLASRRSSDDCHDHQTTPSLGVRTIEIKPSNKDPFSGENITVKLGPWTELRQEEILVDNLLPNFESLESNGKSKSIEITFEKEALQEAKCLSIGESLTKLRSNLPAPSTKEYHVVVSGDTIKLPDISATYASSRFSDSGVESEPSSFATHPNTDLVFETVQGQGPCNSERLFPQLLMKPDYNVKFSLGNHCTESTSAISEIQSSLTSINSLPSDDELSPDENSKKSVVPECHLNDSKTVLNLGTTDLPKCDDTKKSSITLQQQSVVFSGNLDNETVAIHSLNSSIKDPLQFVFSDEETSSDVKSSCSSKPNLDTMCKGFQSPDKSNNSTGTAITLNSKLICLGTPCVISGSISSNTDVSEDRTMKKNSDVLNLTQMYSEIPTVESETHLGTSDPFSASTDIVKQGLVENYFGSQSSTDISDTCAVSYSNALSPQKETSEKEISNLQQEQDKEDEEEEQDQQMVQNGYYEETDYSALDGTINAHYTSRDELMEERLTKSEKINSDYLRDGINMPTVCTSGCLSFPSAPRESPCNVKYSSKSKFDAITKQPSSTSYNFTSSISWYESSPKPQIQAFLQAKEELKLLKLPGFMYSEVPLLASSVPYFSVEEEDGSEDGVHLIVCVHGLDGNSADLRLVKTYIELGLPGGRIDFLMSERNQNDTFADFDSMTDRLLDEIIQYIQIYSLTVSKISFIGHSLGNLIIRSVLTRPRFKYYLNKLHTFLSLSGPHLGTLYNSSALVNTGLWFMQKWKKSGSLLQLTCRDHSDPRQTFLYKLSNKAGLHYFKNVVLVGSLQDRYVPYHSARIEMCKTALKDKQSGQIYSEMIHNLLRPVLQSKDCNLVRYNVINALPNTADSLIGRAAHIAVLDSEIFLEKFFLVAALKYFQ
Sequence of UniProt P50548 (P50548 whole entry, looked up): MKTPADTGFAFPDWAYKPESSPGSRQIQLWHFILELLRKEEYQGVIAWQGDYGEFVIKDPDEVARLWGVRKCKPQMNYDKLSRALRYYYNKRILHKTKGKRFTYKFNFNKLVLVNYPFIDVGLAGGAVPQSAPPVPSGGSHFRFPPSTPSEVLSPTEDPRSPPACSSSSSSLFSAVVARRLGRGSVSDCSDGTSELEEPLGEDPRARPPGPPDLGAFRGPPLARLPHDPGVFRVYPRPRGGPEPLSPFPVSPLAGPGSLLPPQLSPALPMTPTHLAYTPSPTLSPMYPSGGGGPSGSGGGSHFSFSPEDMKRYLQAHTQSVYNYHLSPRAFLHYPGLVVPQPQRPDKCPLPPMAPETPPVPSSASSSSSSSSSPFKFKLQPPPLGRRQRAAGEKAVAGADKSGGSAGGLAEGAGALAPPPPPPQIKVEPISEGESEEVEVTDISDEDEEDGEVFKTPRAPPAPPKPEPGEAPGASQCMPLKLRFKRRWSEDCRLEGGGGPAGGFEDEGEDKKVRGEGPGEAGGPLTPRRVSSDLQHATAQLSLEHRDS
Sequence of UniProt Q07973 (Q07973 whole entry, looked up): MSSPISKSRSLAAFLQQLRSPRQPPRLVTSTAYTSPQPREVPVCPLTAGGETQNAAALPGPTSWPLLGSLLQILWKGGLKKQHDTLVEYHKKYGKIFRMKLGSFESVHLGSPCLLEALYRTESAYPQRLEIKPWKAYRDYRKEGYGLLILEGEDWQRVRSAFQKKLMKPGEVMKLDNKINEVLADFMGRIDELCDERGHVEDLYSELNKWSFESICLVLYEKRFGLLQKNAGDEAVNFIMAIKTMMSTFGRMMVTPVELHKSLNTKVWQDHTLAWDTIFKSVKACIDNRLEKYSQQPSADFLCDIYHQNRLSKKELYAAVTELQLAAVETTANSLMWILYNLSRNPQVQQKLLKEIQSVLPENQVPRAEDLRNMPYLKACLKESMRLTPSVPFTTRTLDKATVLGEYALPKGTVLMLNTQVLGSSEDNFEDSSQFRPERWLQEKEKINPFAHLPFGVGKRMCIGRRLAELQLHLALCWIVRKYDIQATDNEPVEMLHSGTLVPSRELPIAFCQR
Sequence of UniProt Q4LDG9 (Q4LDG9 whole entry, looked up): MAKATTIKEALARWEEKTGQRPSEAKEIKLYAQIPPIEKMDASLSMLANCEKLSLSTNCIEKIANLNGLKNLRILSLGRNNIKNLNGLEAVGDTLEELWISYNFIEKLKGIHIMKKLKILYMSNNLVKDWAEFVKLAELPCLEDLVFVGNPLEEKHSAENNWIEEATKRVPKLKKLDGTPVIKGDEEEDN
Sequence of UniProt Q8WYA6 (Q8WYA6 whole entry, looked up): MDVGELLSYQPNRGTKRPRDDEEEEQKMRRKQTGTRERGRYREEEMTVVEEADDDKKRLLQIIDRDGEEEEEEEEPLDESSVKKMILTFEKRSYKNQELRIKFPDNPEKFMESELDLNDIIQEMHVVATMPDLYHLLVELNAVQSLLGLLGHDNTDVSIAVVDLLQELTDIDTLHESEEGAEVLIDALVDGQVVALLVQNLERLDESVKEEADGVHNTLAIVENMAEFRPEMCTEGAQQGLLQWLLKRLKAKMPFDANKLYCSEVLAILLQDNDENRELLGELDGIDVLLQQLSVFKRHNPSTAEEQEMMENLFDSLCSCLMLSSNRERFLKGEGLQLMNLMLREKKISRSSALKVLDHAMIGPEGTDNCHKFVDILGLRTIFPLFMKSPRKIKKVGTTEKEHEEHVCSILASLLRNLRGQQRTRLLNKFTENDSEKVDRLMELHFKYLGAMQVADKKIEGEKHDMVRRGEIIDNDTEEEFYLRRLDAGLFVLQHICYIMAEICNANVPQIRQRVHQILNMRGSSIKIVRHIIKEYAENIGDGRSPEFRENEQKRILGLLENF
Sequence of UniProt Q9NZJ5 (Q9NZJ5 whole entry, looked up): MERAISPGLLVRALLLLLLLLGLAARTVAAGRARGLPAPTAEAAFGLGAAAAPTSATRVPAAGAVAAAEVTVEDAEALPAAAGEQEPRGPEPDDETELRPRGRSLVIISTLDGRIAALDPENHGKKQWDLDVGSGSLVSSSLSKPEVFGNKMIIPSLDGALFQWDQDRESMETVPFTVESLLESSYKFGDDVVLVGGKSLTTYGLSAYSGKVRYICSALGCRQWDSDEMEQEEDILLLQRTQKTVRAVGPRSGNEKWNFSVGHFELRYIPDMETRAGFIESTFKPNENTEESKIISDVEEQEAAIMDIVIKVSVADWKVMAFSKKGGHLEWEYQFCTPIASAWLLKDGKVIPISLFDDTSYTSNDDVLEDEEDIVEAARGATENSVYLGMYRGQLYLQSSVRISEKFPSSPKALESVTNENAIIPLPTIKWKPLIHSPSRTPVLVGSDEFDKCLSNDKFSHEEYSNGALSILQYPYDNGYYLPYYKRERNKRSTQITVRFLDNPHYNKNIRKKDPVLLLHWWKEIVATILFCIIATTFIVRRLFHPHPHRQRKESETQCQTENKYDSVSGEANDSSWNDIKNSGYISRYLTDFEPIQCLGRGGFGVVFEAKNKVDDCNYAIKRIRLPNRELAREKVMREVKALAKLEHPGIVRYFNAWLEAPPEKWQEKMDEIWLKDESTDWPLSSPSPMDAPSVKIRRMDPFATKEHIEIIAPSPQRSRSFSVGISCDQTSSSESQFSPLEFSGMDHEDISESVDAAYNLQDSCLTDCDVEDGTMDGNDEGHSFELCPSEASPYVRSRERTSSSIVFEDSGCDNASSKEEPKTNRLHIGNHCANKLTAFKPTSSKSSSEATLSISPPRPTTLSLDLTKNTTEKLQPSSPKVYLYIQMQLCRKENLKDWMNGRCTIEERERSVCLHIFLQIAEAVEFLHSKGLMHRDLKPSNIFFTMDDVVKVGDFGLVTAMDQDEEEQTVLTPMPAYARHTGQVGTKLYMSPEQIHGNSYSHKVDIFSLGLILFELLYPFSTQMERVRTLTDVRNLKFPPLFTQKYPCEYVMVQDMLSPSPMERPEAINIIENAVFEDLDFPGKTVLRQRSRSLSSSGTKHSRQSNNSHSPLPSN
Sequence of UniProt P80370 (P80370 whole entry, looked up): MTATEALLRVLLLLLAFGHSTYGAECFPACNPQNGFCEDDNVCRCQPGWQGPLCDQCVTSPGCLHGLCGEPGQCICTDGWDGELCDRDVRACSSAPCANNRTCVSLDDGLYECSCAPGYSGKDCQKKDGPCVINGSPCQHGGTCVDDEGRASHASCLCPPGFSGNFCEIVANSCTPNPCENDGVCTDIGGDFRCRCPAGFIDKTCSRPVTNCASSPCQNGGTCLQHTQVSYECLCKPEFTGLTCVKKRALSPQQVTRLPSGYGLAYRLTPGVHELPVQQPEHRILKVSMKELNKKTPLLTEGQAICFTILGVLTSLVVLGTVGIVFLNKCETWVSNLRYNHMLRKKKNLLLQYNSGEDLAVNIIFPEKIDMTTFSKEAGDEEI

Take ELOVL7 (UniProt A1L3X0): the log2 fold change with Nexturastat A is 0.016; with givinostat, 0.034.

With DLK1 (UniProt P80370), the log2 fold change in [1] was -0.033; with Nexturastat A, -0.003; with vemurafenib, -0.026.

As for DOP1A (UniProt Q5JWR5), the log2 fold change in the test with Nexturastat A is 0.47 (active); with vemurafenib, 0.045; in test [2] it was -0.166; with givinostat, 0.057; in the test with barasertib, -0.047.

With CTNNBL1 (UniProt Q8WYA6), the log2 fold change in [3] was 0.185; with vemurafenib it was -0.02; in test [4] it was -0.166; with barasertib, 0.012.

Regarding EIF2AK3 (UniProt Q9NZJ5), the log2 fold change in [3] is 0.036; in test [1], -0.043; with Nexturastat A, -0.595; in [4], -0.161; in [2], 0.244; in the test with givinostat, 0.027. The log2 fold change with barasertib was 0.151.

Regarding EPHX2 (UniProt E5RI53), the figures for the log2 fold change with Nexturastat A and with barasertib were 0.029 and 0.094, respectively.

Take DDX46, A0A0C4DG89: the log2 fold change is 0.058 in the test with Nexturastat A and 0.149 in [2].

With ENTR1 (UniProt Q96C92), the log2 fold change in test [3] was -0.091; in the test with vemurafenib, 0.06; in test [4], -0.105; with givinostat, 0.062.

For FAM135A (UniProt Q9P2D6), the log2 fold change in test [5] was -0.178; with Nexturastat A, 0.5 (active); with vemurafenib, -0.042; with givinostat, 0.131.

For DDB1 isoform 2 (UniProt Q16531), the log2 fold change in test [5] is -0.144; with Nexturastat A, -0.061; with barasertib, 0.116.

In the case of EEF2K (UniProt O00418), the log2 fold change in test [6] was 0.006; in [3], 0.043; in the test with Nexturastat A, 0.201; with vemurafenib it was 0.089; in test [4] it was 0.157; in test [2], 0.15. Moreover, in the test with givinostat, the log2 fold change was -0.041.

On to EDRF1 (UniProt Q3B7T1), for which the log2 fold change is -0.022 in test [5]; 0.21 in [6]; -0.042 with Nexturastat A; 0.019 in [2]; 0.114 in the test with givinostat; -0.036 with barasertib.

For the target DNAL1 (UniProt Q4LDG9), the log2 fold change in test [6] was 0.049; in test [1], 0.069; with Nexturastat A it was -0.135; with vemurafenib it was 0.013; in the test with barasertib, 0.012.

EEF1D isoform 3 (UniProt P29692): the log2 fold change in [2] is -0.674; with givinostat it was -0.236.

As for FADS1 (UniProt F5GYH4), the log2 fold change in [1] is -0.254; in the test with vemurafenib, -0.052; with barasertib it was 0.024.

F2RL3 (UniProt Q96RI0): the log2 fold change is 0.032 in test [6]; 0.053 in [3]; -0.156 with vemurafenib; 0.035 in test [4]; -0.06 with givinostat.

As for DNAH10 (UniProt Q8IVF4), the log2 fold change in test [5] was -0.034; in test [1] it was -0.114; with Nexturastat A it was 0.434; with vemurafenib it was -0.067; in [2], -0.269; in the test with givinostat it was 0.307. In addition, in the test with barasertib, the log2 fold change is 0.014.

For the target FAM160A2 isoform 2 (UniProt Q8N612), the log2 fold change was 0.134 in test [6]; 0.016 in test [1]; -0.066 with Nexturastat A; -0.164 with vemurafenib; -0.172 in test [2]; 0.109 with barasertib.

On to CYP24A1 (UniProt Q07973), for which the log2 fold change is 0.051 in test [6]; -0.039 in test [3]; -0.306 in test [1]; -0.198 with vemurafenib; -0.057 in test [4]; -0.183 in [2]. The log2 fold change is 0.233 with givinostat and -0.146 with barasertib.

With ERF (UniProt P50548), the values for the log2 fold change (in [5]; with Nexturastat A; with givinostat) were -0.551, 0.033 and -0.133, respectively.
